Some test systems named below: NCI-H23 lung; NCI-H226 lung; NCI-H322M lung; HOP-62 NSCLC; NCI-H460 lung; HOP-92 NSCLC; NCI-H522 lung; A549/ATCC NSCLC; 786-0 renal; COLO 205 colon; DU-145 prostate; K-562 leukemia; MALME-3M melanoma; MDA-MB-231 breast; RXF 393 renal; SF-268 CNS; SF-295 CNS; SF-539 CNS; UACC-257 melanoma; M14 melanoma.
Holding throughout (test): NCI-60 one-dose screen, 48 h (100 = growth as untreated, 0 = no growth, -100 = all killed)
Conditions in all cases: 10 µM unless noted

Each structure is given as a SMILES string. The panel holds about 83,000 compounds, 20% with a hit somewhere; the sample as a whole holds those more often.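 For each line, cells grew in 96-well plates with the test compound present at a single concentration for 48 hours.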 Values without a mark were called inactive. Activity calls are given as the source filed them. How the source made its calls: active means growth percent below 10; inactive means the rest.

For the compound `NCC(=O)NS(=O)(=O)OC[C@H]1O[C@@H](n2cnc3c(N)ncnc32)[C@H](O)[C@@H]1O`, the growth in the test with NCI-H23 lung is 5.7% (active); with NCI-H226 lung, -54.6% (active); in the test on NCI-H322M lung, -1.74% (active); with HOP-62 NSCLC it was -32.1% (active); with NCI-H460 lung, 3.35% (active); in the test with HOP-92 NSCLC, 17.3%. Besides, the growth with NCI-H522 lung was -51.6% (active); with A549/ATCC NSCLC, 9.7% (active); in the test on 786-0 renal, -7.02% (active); in the test with COLO 205 colon it was 48.5%; with DU-145 prostate, -31.7% (active); in the test on K-562 leukemia, 7.38% (active). The growth in the test with MALME-3M melanoma is -2.82% (active); in the test with MDA-MB-231 breast, 2.61% (active); with RXF 393 renal, -36.6% (active); with SF-268 CNS, 3.78% (active); in the test with SF-295 CNS, -33.7% (active); in the test with SF-539 CNS it was -9.36% (active). Moreover, the values for the growth in the test with UACC-257 melanoma and in the test with M14 melanoma were 27.4% and -23.1% (active), respectively.
Consider `C#CCn1c(-c2cc(OC)c(OC)cc2Br)nc(-c2ccccc2)c1-c1ccccc1`, for which the growth with NCI-H23 lung is 42.5%; with NCI-H226 lung, 66%; in the test with NCI-H322M lung, 28.6%; with HOP-62 NSCLC, 72.8%; in the test on NCI-H460 lung it was 10.8%; in the test with HOP-92 NSCLC, 41.9%. Further, the growth was 17.4% in the test with NCI-H522 lung; 31.2% with A549/ATCC NSCLC; 48.8% in the test with 786-0 renal; 8.73% (active) in the test with COLO 205 colon; 63.9% in the test on DU-145 prostate; 15.1% in the test with K-562 leukemia. The growth in the test on MALME-3M melanoma was 29.3%; with MDA-MB-231 breast, 45.7%; with RXF 393 renal, 41.3%; in the test with SF-268 CNS, 70%; in the test on SF-295 CNS, 21.6%; with SF-539 CNS it was 62.7%. Further, the growth in the test on UACC-257 melanoma was 59.2%; with M14 melanoma it was 16.1%.
`Cc1ccc[n+](CC(=O)c2cccc3ccccc23)c1`: the growth in the test on NCI-H23 lung was 102%; in the test on NCI-H226 lung, 96.2%; in the test with NCI-H322M lung, 97%; in the test on HOP-62 NSCLC it was 100%; with NCI-H460 lung it was 111%; in the test on HOP-92 NSCLC, 97.1%. In addition, the growth is 101% in the test on NCI-H522 lung; 111% in the test on A549/ATCC NSCLC; 93.8% in the test with 786-0 renal; 101% in the test with COLO 205 colon; 115% in the test with DU-145 prostate; 102% with K-562 leukemia. Moreover, the growth in the test with MALME-3M melanoma is 97.3%; in the test with MDA-MB-231 breast it was 130%; in the test with RXF 393 renal it was 105%; in the test with SF-268 CNS, 103%; in the test on SF-295 CNS, 97.1%; in the test with SF-539 CNS it was 93.2%. Also, the growth with UACC-257 melanoma is 112%; in the test on M14 melanoma it was 98.3%.
As to `ClC1c2ccccc2CCc2ccccc21`, the growth in the test on NCI-H23 lung is 89.2%; in the test with NCI-H226 lung, 96.7%; in the test with NCI-H322M lung, 94.1%; in the test with HOP-62 NSCLC, 90%; in the test with NCI-H460 lung, 114%; with HOP-92 NSCLC, 82.7%. The growth with NCI-H522 lung was 76.6%; with A549/ATCC NSCLC, 93.4%; in the test on 786-0 renal, 93.5%; with COLO 205 colon, 96.5%; in the test with DU-145 prostate it was 120%; in the test on K-562 leukemia, 109%. Besides, the growth is 90.6% in the test with MALME-3M melanoma; 104% in the test with MDA-MB-231 breast; 111% in the test on RXF 393 renal; 99.3% with SF-268 CNS; 106% in the test on SF-295 CNS; 95% with SF-539 CNS. The growth with UACC-257 melanoma was 88.8%; in the test on M14 melanoma, 99.2%.
Regarding `Nc1ncc(-c2ccc3ncnc(Nc4cncc(Cl)c4)c3c2)cn1`, the growth with NCI-H23 lung was 65.1%; in the test with NCI-H226 lung, 55.2%; with NCI-H322M lung, 29.8%; with HOP-62 NSCLC it was 65.6%; in the test on NCI-H460 lung, 67.8%; with HOP-92 NSCLC, -0.664% (active). In addition, the growth was 55.5% in the test on NCI-H522 lung; 65.4% with A549/ATCC NSCLC; 65.8% in the test on 786-0 renal; 75.6% in the test on COLO 205 colon; 49.7% with DU-145 prostate; 82.9% in the test on K-562 leukemia. For the same compound, the growth is 38.7% in the test with MALME-3M melanoma; 66.5% in the test on MDA-MB-231 breast; 60.3% in the test on RXF 393 renal; 68.2% with SF-268 CNS; 77.2% with SF-295 CNS; 78.1% with SF-539 CNS. Also, the growth was 82.9% in the test on UACC-257 melanoma and 77.9% in the test with M14 melanoma.
Regarding `Cc1ccc(/C=C2/C(=O)Nc3cc(Cl)c(-c4csc(N)n4)cc32)cc1`, the growth with NCI-H23 lung is 75%; in the test on NCI-H226 lung, 80.8%; in the test with NCI-H322M lung it was 81.4%; with HOP-62 NSCLC, 71.7%; in the test on NCI-H460 lung, 81.1%; with HOP-92 NSCLC it was 79.4%. The growth with NCI-H522 lung is 33.7%; in the test on A549/ATCC NSCLC, 74.1%; with 786-0 renal, 87.8%; in the test with COLO 205 colon it was 82.1%; in the test with DU-145 prostate, 87.5%; with K-562 leukemia it was 9.97% (active). The growth is 80.4% in the test with MALME-3M melanoma; 46.8% in the test on MDA-MB-231 breast; 76.4% in the test on RXF 393 renal; 71.8% in the test with SF-268 CNS; 70.8% in the test with SF-295 CNS; 81.6% in the test on SF-539 CNS. Also, the growth was 94.7% in the test with UACC-257 melanoma and 52.9% with M14 melanoma.
For `O=C(O)c1ccc(-c2nn(-c3ccc(C(=O)O)cc3)cc2/C=N/Nc2c(F)c(F)cc(F)c2F)cc1`, the growth in the test on NCI-H23 lung is 96%; in the test with NCI-H226 lung, 103%; in the test with NCI-H322M lung, 99.9%; with HOP-62 NSCLC, 99%; in the test with NCI-H460 lung it was 114%; with HOP-92 NSCLC, 115%. The growth was 89.2% in the test with NCI-H522 lung; 97.7% with A549/ATCC NSCLC; 112% in the test with 786-0 renal; 111% in the test with COLO 205 colon; 105% in the test on DU-145 prostate; 105% in the test on K-562 leukemia. Besides, the growth is 93.7% with MALME-3M melanoma; 105% in the test on MDA-MB-231 breast; 112% in the test with RXF 393 renal; 93.2% in the test on SF-268 CNS; 102% in the test on SF-295 CNS; 102% with SF-539 CNS. In addition, the growth in the test with UACC-257 melanoma was 95.7%; with M14 melanoma it was 96.6%.

The values above are taken from PubChem BioAssay (NCI).
